Test results from PubChem BioAssay AID1745845 (National Center for Advancing Translational Sciences (NCATS), 2022).
The campaign covered roughly 360,000 compounds. About 2,600 (0.72%) were called active. A call without a number means that no potency is given here. Another 5% or so got no clear call; they are omitted. Calls come from the whole dose curve; as a rule, active = well fitted inhibition curve with a large enough effect; inconclusive = small, poorly fitted or top-dose-only effect; inactive = no such curve, though single readings can be large or run the other way. The full list was thinned out, with actives kept by preference.

Assay: Primary qHTS for Inhibitors of ATXN expression; note: nearly all actives have a fitted effect of over 55% in size
Details: HEK-293 ATXN2-luciferase reporter, luminescence, 24 h; series mostly up to 57 µM
Outline: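 ATXN2-luciferase reporter cells (luciferase flanked by upstream and downstream ATXN2 gene portions) were treated 24 h at 37 °C with compounds at up to 57 uM. SteadyGlo luminescence gave expression; GF-AFC fluorescence gave viability.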
Potency is the fitted concentration of half-maximal effect.

Compound | Potency | activity change, negative = inhibition
CCCC(C(=O)OCCN(CC)CC)(c1ccccc1)c1ccccc1 | 31.6 µM (active) | 
Cc1ccc(C)c(N2CCN(C(=O)CCCn3c(=O)c4cccn4c4cccnc43)CC2)c1 | inactive | 
CCn1c(/C=C/c2ccc([N+](=O)[O-])o2)nc2ccccc2c1=O | 8.91 µM (active) | 
CSc1ccccc1NC(=O)CCS(=O)(=O)c1nc(-c2cccs2)cc(C(F)(F)F)n1 | inactive | 
Cc1cc(C)cc(NC(=O)Cn2c(=O)c3ccccc3n3nncc23)c1 | inactive | 
OCCC#Cc1ccc(N2C(c3ccsc3)=Cc3ccc(F)cc3C2c2c[nH]c3ccccc23)cc1 (stereo not given) | inactive | 
CS(=O)(=O)N1CCN(C(=O)c2cc3ccccc3oc2=O)CC1 | inactive | 
CC(=O)O[C@]1(C(C)=O)CC[C@@H]2[C@@H]3C[C@H](C)C4=CC(=O)CC[C@]4(C)[C@H]3CC[C@@]21C | inactive | 
Cc1cc(Nc2ccc(Br)cc2)nc2ccccc12 | inactive | 
CC(C)(C)c1ccc(Oc2ccc(N)cc2)cc1 | 2.82 µM (active) | 
CC(Oc1ccc(Br)cc1)C(=O)NC1CCCCCC1 (stereo not given) | inactive | 
CO[C@H]1C=CO[C@@]2(C)Oc3c(C)c(O)c4c(O)c(c(/C=N/N5CCN(C)CC5)c(O)c4c3C2=O)NC(=O)/C(C)=C\C=C[C@H](C)[C@H](O)[C@@H](C)[C@@H](O)[C@@H](C)[C@H](OC(C)=O)[C@@H]1C | inactive | 
CCOc1cc2ccccc2cc1C(=O)Nc1ccccn1 | inactive | 
COc1cc(NC(=O)CN2CCN(S(=O)(=O)c3ccc(Br)cc3)CC2)cc(OC)c1 | inactive | 
O=C(Nc1ccccc1Cl)/C(Cl)=C(\Cl)S(=O)c1ccccc1 (stereo not given) | 3.55 µM (active) | 
Cc1oc2ccc(O)c(CN3CCC(C)CC3)c2c1C(=O)Nc1ccccc1 | inactive | 
Cc1cccc(N2CCN(C(=O)c3ccc4c(c3)CCN4S(=O)(=O)c3ccccc3)CC2)c1C | inactive | 
CC(C)c1ccc(NC(=O)c2ccc(Cn3nc(N4CCN(c5ccccc5)CC4)ccc3=O)o2)cc1 | inactive | 
O=C(NC(Nc1nc2ccc([N+](=O)[O-])cc2s1)(C(F)(F)F)C(F)(F)F)c1ccccc1 | 0.891 µM (active) | 
NC(=O)CSc1oc(-c2cccs2)nc1S(=O)(=O)c1ccccc1 | inactive | 
O=C(O)c1cc([N+](=O)[O-])c(Nc2cccc3ccccc23)c([N+](=O)[O-])c1 | inactive | 
COc1ccc(C(=O)Nc2nc(-c3ccc(S(=O)(=O)N4CCOCC4)cc3)cs2)cc1 | 25.1 µM (active) | 

Compound | Potency | activity change, negative = inhibition
Cc1ccc2nc(-c3ccco3)c(Cc3cccc(Cl)c3)n2c1 | inactive | 
CCOc1ccc(CNC(=O)c2cccc(Nc3nc4ccccc4n4nnnc34)c2)cc1OC | inactive | 
CC(C)CCNC(=O)CSc1nc2ccccc2nc1Cc1ccc(Cl)cc1 | inactive | 
Cc1ccc(SCC(=O)Nc2ccc3oc(-c4ccccc4C)nc3c2)cc1 | inactive | 
COc1cccc(NC(=O)c2ccc3nc(CCc4ccccc4)oc3c2)c1 | inactive | 
O=C(NC1CCCC1)C1c2ccccc2OCC(=O)N1CC(F)(F)F (stereo not given) | inactive | 
CCC(=O)N1CCc2cc(Br)cc(S(=O)(=O)CCC(=O)NCc3ccccc3OC)c21 | inactive | 
CCOC(=O)c1ccc(-c2ccc3ncnc(N(C)Cc4sccc4C)c3c2)o1 | inactive | 
COc1ccc(NC(=O)CCC(=O)Nc2cc(OC)c(NC(=O)c3ccco3)cc2OC)c(OC)c1 | inactive | 
O=C(NCc1ccc(F)cc1)c1ccc2nc(N3CCCCC3)sc2c1 | inactive | 
CCC(C)N(C(=O)CSc1nnnn1-c1ccccc1OC)C1CCS(=O)(=O)C1 (stereo not given) | inactive | 
Cc1ccc(-n2c(SCC(=O)N/N=C/C=C/c3ccccc3[N+](=O)[O-])nc3ccccc3c2=O)cc1 | inactive | 
COc1ccc(Cl)cc1N(C)C(=O)c1cc2c(=O)oc3ccc(C)cc3c2s1 | inactive | 
COc1ccc(NC(=O)CSC2=Nc3ccccc3C3=NC(CC(=O)NCc4ccccc4OC)C(=O)N23)cc1Cl (stereo not given) | inactive | 
CSc1nc(-c2ccccc2Cl)nc2c1Cc1c(CO)cnc(C)c1O2 | inactive | 
NC(=O)C1CCN(C(=O)c2cccc(NC(=O)c3nsc4ccccc34)c2)CC1 | inactive | 
O=C(NCCC1=CCCCC1)c1ccc2c(c1)N(Cc1ccccc1F)C(=O)c1ccccc1S2(=O)=O | inactive | 
COc1ccc(Cc2nnc(SC)[nH]c2=O)cc1 | inactive | 
COC(=O)c1ccc2nc(-c3ccc(OC)c(OC)c3)c(Cc3ccccc3)n2c1 | inactive | 
Cc1nnc(N2CCC(C(=O)Nc3ccc(F)cc3)CC2)c2nn(-c3ccc(Cl)cc3)c(C)c12 | 25.1 µM (active) | 
O=c1c2ccccc2ncn1/N=C/c1ccccc1 | inactive | 
Cc1cc(C)n(-c2c(F)c(F)c(COC(=O)c3ccccc3)c(F)c2F)n1 | inactive | 

Compound | Potency | activity change, negative = inhibition
Cc1ccccc1NC(=O)Cn1c(=O)n(Cc2ccco2)c(=O)c2ccc(C(=O)NC3CCCC3)cc21 | inactive | 
COC(=O)[C@]12CCCCC=C1N(CCC1=CCCCC1)C(=O)[C@H](CC(=O)NCC1CCCCC1)C2 | inactive | 
NC(N)=N/N=C/c1ccc(OCc2ccc(Cl)cc2Cl)cc1 | 22.4 µM (active) | 
COc1ccc(Sc2ccc(NC(=O)c3cccc(Cl)c3)cc2C#N)cc1 | inactive | 
COc1ccc(CNC(=O)CSc2nc3ccccc3nc2Cc2ccccc2)cc1 | inactive | 
Cc1cc(C(C)(C)C)cc(C)c1N | inactive | 
Cc1cc(C)c2sc(NC(=O)c3ccc(S(=O)(=O)N4CCCC4)cc3)nc2c1 | inactive | 
CCN(CC)CCNC(=O)c1c(C)[nH]c(C=C2C(=O)Nc3ccc(F)cc32)c1C | 44.4 µM (active) | 
Cc1cccc(-c2nc(SCC(=O)Nc3cc(C)on3)c3c(=O)n(C)c(=O)n(C)c3n2)c1 | inactive | 
CN(Cc1ccccc1)c1ncnc2onc(-c3ccc(F)cc3)c12 | inactive | 
O=C(NC(c1ccc(Cl)cc1)c1cnccn1)C1CCN(Cc2ccc(Cl)cc2)CC1 (stereo not given) | inactive | 
Cc1ccc(CNC(=O)CCc2c(C)nc3nc(CNC(=O)OC(C)(C)C)nn3c2C)cc1 | inactive | 
COc1ccc(CS(=O)/C(Cl)=C(/Cl)C(=O)Nc2ccc(OC)nc2)cc1 (stereo not given) | 2.12 µM (active) | 
CCCC(O)(CCC)C(=O)NN(C(=O)CCl)c1cccc(C)c1 | 21.2 µM (active) | 
Cc1ccc(C)c(N2CCN(C(=O)CCCCCn3c(=S)[nH]c4ccc(N5CCOCC5)cc4c3=O)CC2)c1 | 2.82 µM (active) | 
CCC(=O)N1CCc2cc(S(=O)(=O)NCCC(=O)Nc3cccc(C)c3C)ccc21 | inactive | 
CCN(CC)c1ccc(C2C(C(N)=O)=C(C)Nc3nc(SCc4ccccc4)nn32)cc1 (stereo not given) | inactive | 
O=C(CSc1oc(-c2ccco2)nc1S(=O)(=O)c1ccc(Cl)cc1)c1ccccc1 | inactive | 
C=C1CCC2[C@](C)(CO)C(O)CC[C@]2(C)C1CC=C1C(=O)OCC1O (stereo not given in full) | inactive | 
CCOC(=O)c1cc2c(=O)n3ccccc3nc2n(Cc2ccco2)c1=NC(=O)c1ccc(F)cc1 | inactive | 
COc1cccc(CNCCc2c[nH]c3ccccc23)c1OCc1ccccc1F | 20 µM (active) | 
O=C(CCC(=O)Nc1ccccc1)N/N=C/c1ccccc1F |  | 10.2% [at 11.3 µM] (inactive)

Compound | Potency | activity change, negative = inhibition
O=C(Nc1ccccn1)C1CCN(S(=O)(=O)c2ccccc2)CC1 | inactive | 
COc1cccc2sc(N(CCCN(C)C)C(=O)C(c3ccccc3)c3ccccc3)nc12 | 22.4 µM (active) | 
CCCCCn1c(=O)[nH]c2cc(C(=O)NCCN(C)CCCC)ccc2c1=O | inactive | 
COc1ccc(Cc2nc3ccc(C(=O)NCc4ccccc4Cl)cc3o2)cc1 | inactive | 
CC1=CC(C)(C)Nc2ccc(OC(=O)CN3C(=O)C4CCCCC4C3=O)cc21 (stereo not given) | 31.6 µM (active) | 
CCc1cc2c(-c3ccccc3)cc(=O)oc2c2c1OCN(Cc1ccc(C)cc1)C2 | inactive | 
Cc1ccc(C)c(N2CCN(C(=O)CCc3nc4ccccc4[nH]3)CC2)c1 | inactive | 
CN(C)CCNC(=O)Nc1cccc(Cl)c1Cl | inactive | 
Clc1cccc(-n2ncc3c(NCCc4ccccc4)ncnc32)c1 | inactive | 
COC(=O)c1cc(OC)ccc1-c1ccc(OC)cc1 | inactive | 
CN[C@@H]1[C@@H](O)[C@@H](O[C@@H]2[C@H](O)[C@H](O[C@H]3OC(CN)=CC[C@H]3N)[C@@H](N)C[C@H]2N)OCC1(C)O (stereo not given in full) | inactive | 
CC(C)C[C@H]1CNC(=O)C(=O)N1C[C@H]1CCCN1C[C@H](Cc1ccc(O)cc1)N1C[C@H](CC(C)C)N(CC2CCCCCC2)C(=O)C1=O | inactive | 
CCOc1cc(C2C(C(=O)Nc3ccc(OC)cc3)=C(C)Nc3nc(SC)nn32)ccc1O (stereo not given) | inactive | 
COc1ccc(-c2c(C)c3ccc(O)c(CN4CCCC4)c3oc2=O)cc1OC | inactive | 
CCOC(=O)C1CCN(c2nc3c(S(=O)(=O)c4ccc(CC)cc4)nnn3c3ccc(Cl)cc23)CC1 | inactive | 
CCc1nc2c(OCc3ccc(C(=O)OC)cc3)cccn2c1N(C)C(=O)C(C)C | inactive | 
Cc1cccn2c(=O)c3cc(C(=O)NC(C)c4ccccc4)c(=N)n(CCCO)c3nc12 (stereo not given) | inactive | 
CCN(CC)CCC(c1ccc2c(c1)OCO2)c1c(OC)cc(OC)c2c(-c3ccccc3)cc(=O)oc12 (stereo not given) | 31.6 µM (active) | 
COc1ccccc1CNC(=O)C(=O)NCC(c1cccs1)S(=O)(=O)c1cccs1 (stereo not given) | inactive | 
